Data: PubChem BioAssay (EPA / NIEHS)
Activity calls are given as the source filed them. Rule for the calls: active = hit-call score of the fitted dose curve at least 0.9, where 1 is the maximum; inactive = score below 0.9.

read-out: Epidermal growth factor receptor (EGFR), EGFR (gene 1956); experiment: BSK_hDFCGF_EGFR: BioMAP Diversity Plus: hDFCGF Assay for Epidermal growth factor receptor (EGFR) Biomarker Activity (AID 2283057); conditions: primary human foreskin fibroblasts; actives raise or lower the signal
Method: BSK_hDFCGF is a cell-based, multiplexed-readout assay that uses foreskin fibroblast, a human skin primary cell, with measurements taken at 24 hours after chemical dosing in a 96-well plate.BSK_hDFCGF_EGFR is an assay component measured in the BSK_hDFCGF assay. It measures EGFR antibody related to regulation of gene expression using ELISA technology.Data from the assay component BSK_hDFCGF_EGFR was analyzed into 1 assay endpoint. This assay endpoint, BSK_hDFCGF_EGFR, was analyzed with bidirectional fitting relative to DMSO as the negative control and baseline of activity. Using a type of binding reporter, gain or loss-of-signal activity can be used to understand changes in the signaling as they relate to the gene EGFR. Furthermore, this assay endpoint can be referred to as a primary readout, because this assay has produced multiple assay endpoints where this one serves a signaling function. To generalize the intended target to other relatable targets, this assay endpoint is annotated to the kinase intended target family, where the subfamily is receptor tyrosine kinase.
The levels of cell surface (or secreted, indicated by the prefix "s") biomarker endpoints were measured by ELISA. Overt cytotoxicity to cells in confluent adherent cultures (all systems other than the BT system) was assessed by measuring total protein levels using sulforhodamine B (SRB) staining in parallel cultures at the time of biomarker measurements, indicated as SRB endpoints. For proliferation assays for adherent cell types, individual cell types are cultured at sub-confluence and relative cell numbers quantified by SRB staining at time points optimized for each system (48 h: 3C and CASM3C systems; 72 h: BT and HDF3CGF systems; 96 h: SAg system). SRB was performed by staining cells with 0.1% SRB after fixation with 10% TCA and reading wells at 560 nm.Viability and proliferation of PBMC (T cells) was quantified by Alamar Blue reduction for the SAg and BT systems. For PBMC viability (referred to as PBMC Cytotoxicity within the assay endpoint names), cells were plated (75,000/well in a 96-well plate) and then chemical samples added for 1 h before addition of activators, SEB and TSST-1 (20 ng/mL final concentration each). Cells were incubated for 90 h. Then, Alamar Blue (20 uL/well) (Invitrogen, Cat DAL1100) was added for 6 h, and the plates were read with a fluorescence microplate reader at 546/580 nm (excitation/emission). For PBMC proliferation, cells were plated and activated as above but incubated for only 16 h prior to addition of Alamar Blue. Plates were read after 6 h.

SMILES	outcome	AC50
C[C@]12CC[C@@H]3c4ccc(O)cc4CC[C@H]3[C@@H]1CC[C@H]2O	inactive	
CC(=O)N1CCN(c2ccc(OC[C@H]3CO[C@](Cn4ccnc4)(c4ccc(Cl)cc4Cl)O3)cc2)CC1	inactive	
Cc1ccc2oc(CN(Cc3ccccc3)C(=O)Nc3c(F)cc(F)cc3F)c(-c3ccc(Cl)cc3)c2c1	inactive	
O=C=NCCCCCCN=C=O	inactive	
CCCC(=O)OCCC(C)C	inactive	
CCCCCc1ccc(N)cc1		0.0546 µM (active)
CCCCCCCCCCCCO		19.8 µM (active)
CCCCCCCCOC(=O)c1cc(O)c(O)c(O)c1	inactive	
Clc1ccccc1C(c1ccccc1)(c1ccccc1)n1ccnc1	inactive	
CC[C@H](NC(=O)c1cc(F)ccc1NS(=O)(=O)c1cccc2cccnc12)c1ccccc1	inactive	
CN(C)c1ccc(C(=C2C=CC(=[N+](C)C)C=C2)c2ccc(N(C)C)cc2)cc1	inactive	
CC(C)(O)c1ccc(CNC(=O)c2cccnc2Oc2ccc3nonc3c2)cc1	inactive	
O=C1CCC(C2CCCCC2)CC1		29.9 µM (active)
CCO[Si](CCCNC(N)=O)(OCC)OCC	inactive	
c1ccc2ccccc2c1	inactive	
CCCCCCCCCC(=O)O	inactive	
CCCCOC(=O)CC(CC(=O)OCCCC)(OC(C)=O)C(=O)OCCCC	inactive	
CCCCCCCCCCCO	inactive	
CCCCCCCCN(C)CCCCCCCC	inactive	
Cc1occc1C(=O)Nc1ccc(C(=O)N2CCC(F)(F)/C(=C\C(=O)N3CCC(N4CCCCC4)CC3)c3ccccc32)cc1	inactive	

SMILES	outcome	AC50
O=c1ccc2ccccc2o1	inactive	
O=CCCCC=O	inactive	
CN(C[C@@H](CC[N+]12CCC(C3CCCCC3)(CC1)CC2)c1ccc(Cl)c(Cl)c1)C(=O)c1cc(C(F)(F)F)cc(C(F)(F)F)c1		5.37 µM (active)
CN1C(=O)CC[C@H]1c1cccnc1	inactive	
Cc1ccc(C(C)C)cc1	inactive	
Cc1cc2c(cc1C(F)(F)F)N(C(=O)Nc1ccc(Oc3cccnc3C)nc1)CC2	inactive	
CN1C(=O)N(c2ccccc2Br)Cc2cnc(Nc3ccc4c(c3)OCC(CO)O4)nc21 (stereo not given)	inactive	
c1ccc2n[nH]nc2c1	inactive	
CCCOC(=O)c1cc(O)c(O)c(O)c1	inactive	
Oc1ccc2ccccc2c1	inactive	
C[C@]12CC[C@@H]3c4ccc(O)cc4CC[C@H]3[C@@H]1CCC2=O	inactive	
CC[C@@H]1C[C@H](N(Cc2cc(C(F)(F)F)cc(C(F)(F)F)c2)C(C)=O)c2cc(C(F)(F)F)ccc2N1C(=O)OC(C)C	inactive	
OC12N=C(c3ccccc3)SC1Cc1cc(Cl)ccc12 (stereo not given)	inactive	
Cc1cccc2ccccc12	inactive	
Cc1ncc(CO)c(CO)c1O	inactive	
O=C1c2ccccc2C(=O)N1CCc1noc(-c2ccc(CN3CCCCCC3)s2)n1	inactive	
Cc1cc(F)ccc1-c1cc(N2CC[C@@H](O)[C@H]2CO)ncc1N(C)C(=O)C(C)(C)c1cc(C(F)(F)F)cc(C(F)(F)F)c1	inactive	
O=C(OCCCCCCOC(=O)c1ccccc1)c1ccccc1	inactive	
COc1ccc2cc(S(=O)(=O)N[C@H](CC(=O)N[C@H](Cc3ccc(CN4[C@H](C)CCC[C@@H]4C)cc3)C(=O)N(C)C(C)C)c3ccc4c(c3)OCO4)ccc2c1	inactive	
CCCCCCCCCCCC[N+](C)(C)C	inactive	
